High-throughput results as filed in PubChem.
PLK1 PBD inh – Plk1 polo box domain binding inhibitors, primary screen, biochemical, fluorescence polarization; Serine/threonine-protein kinase PLK1 (Homo sapiens), P53350; Plk1 PBD phosphopeptide binding; inhibition, %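 (tested at about 20 µM)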; 0.13% of 97,000 active; AID 693, 2007; in the data active = inhibition above about 34%, passing the limit was not always enough
Target sequence (P53350 whole entry, looked up, the tested form may be a part): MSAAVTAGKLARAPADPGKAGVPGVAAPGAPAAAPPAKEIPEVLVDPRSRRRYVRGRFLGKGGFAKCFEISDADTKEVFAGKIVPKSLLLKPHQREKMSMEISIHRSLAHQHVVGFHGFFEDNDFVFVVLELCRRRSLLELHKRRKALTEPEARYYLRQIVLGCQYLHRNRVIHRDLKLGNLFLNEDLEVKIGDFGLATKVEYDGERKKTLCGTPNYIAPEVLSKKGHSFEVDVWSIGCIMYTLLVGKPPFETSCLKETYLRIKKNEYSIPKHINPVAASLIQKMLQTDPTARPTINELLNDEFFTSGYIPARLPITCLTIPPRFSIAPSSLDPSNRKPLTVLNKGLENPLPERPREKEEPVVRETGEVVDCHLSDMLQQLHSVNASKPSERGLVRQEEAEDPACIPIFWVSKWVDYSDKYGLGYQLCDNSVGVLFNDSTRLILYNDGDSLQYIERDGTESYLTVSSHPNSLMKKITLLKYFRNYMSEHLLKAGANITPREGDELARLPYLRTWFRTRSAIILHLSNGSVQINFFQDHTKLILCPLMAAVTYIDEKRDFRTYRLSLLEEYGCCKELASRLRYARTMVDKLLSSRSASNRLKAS
CYP2C19 inhib – blockers of cytochrome P450 2C19 activity – biochemical, luminescence, ADME assay, primary screen. P33261. CYP2C19 Supersomes, luciferin-H EGE luminescence, 30 min. inhibition, % at 5 µM. 21% of 96,000 active. AID 778, 2007;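 active = CYP2C19 inhibition above a set limit at 5 µM in the primary screen, cut at about 50% in these data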;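 note: plate controls were negative control wells for no effect and 2.5 mM tranylcypromine positive control for full effect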
CYP2C19 activ – human CYP2C19 activators, primary screen, biochemical, luminescence; Cytochrome P450 2C19 (Homo sapiens), P33261; recombinant CYP2C19, luciferin-H EGE luminescence; hits give high values; 0 = fully inhibited enzyme, 1 = untreated enzyme; activation factor at 5 µM; 96,000 tested, under 10 active; AID 1025, 2008;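 active = activation factor of at least 2 at 5 µM in the primary screen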;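 note: 0 = wells with 2.5 mM tranylcypromine and 1 = vehicle-only wells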
CYP2C9 act – human CYP2C9 activators, primary screen, biochemical, luminescence | Cytochrome P450 2C9 (Homo sapiens), P11712 | recombinant CYP2C9, luciferin-H conversion; hits give high values; factor 1 = untreated enzyme, 0 = blocked | activation factor at 5 µM | 1.4% of 96,000 active;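 active = activation factor of 2 or more for CYP2C9 at a 5 µM dose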;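 note: 0 = sulfaphenazole-blocked wells and 1 = vehicle-only wells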
CYP2C9 inh – blockers of cytochrome P450 2C9 activity – biochemical, luminescence, ADME assay, primary screen; P11712; CYP2C9 Supersomes, luciferin-H conversion; inhibition, % at 5 µM; 20% of 96,000 active;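 active = blocking of liver enzyme CYP2C9 beyond about 50% at 5 µM, limit read from the data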
PLK1 inh – human PLK1 kinase inhibitors, primary screen, biochemical, TR-FRET. Serine/threonine-protein kinase PLK1 (Homo sapiens), P53350. recombinant PLK1 kinase, TR-FRET peptide phosphorylation. inhibition, % at 10 µM. 0.53% of 97,000 active. AID 619, 2007;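 active = inhibition of 50% or more in the single-concentration screen; inactive = inhibition below 50%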;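 note: 0% = DMSO max control and 100% = H-89 dihydrochloride min control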
The depositor's hits bear a star; . = no result shown. Shown are actives, neighbours in structure and some others; about 28% of the full set was active somewhere.

SMILES	PLK1 PBD inh	CYP2C19 inhib	CYP2C19 activ	CYP2C9 act	CYP2C9 inh	PLK1 inh
O=C(CCSc1nc(-c2ccco2)cc(C(F)(F)F)n1)Nc1ccc2c(c1)OCO2	4	64*	0.4	0.4	60*	-17
CN(CCc1ccccn1)C(=O)CN(C)S(=O)(=O)c1ccc2c(c1)c(=O)n(C)c(=O)n2C	-37	-13	1.1	0.7	25	-3
CCOC(=O)CCC(=O)NCc1ccc2[nH]c(C)cc2c1	-17	.	.	.	.	-18
Cc1onc(-c2ccccc2Cl)c1C(=O)Nc1ccccc1C(N)=O	1	56*	0.4	0.6	38	-8
CC(NS(=O)(=O)c1ccccc1)C(c1cccs1)N1CCN(C)CC1 (configuration not stated)	-18	63*	0.4	1	3	-4
CC(C)(C)n1nc2c(c1NC(=O)Cc1cccs1)CSC2	11	38	0.6	0.2	76*	-9
CCNC(=O)CSc1nnc(-c2ccccc2)n1-c1ccc(OCC)cc1	-20	29	0.7	0.4	60*	-5
Cc1cc(C)nc(NC(=O)c2cccc(Cl)c2)n1	-2	5	0.9	1	2	-10
Cc1cc(C)c(-c2cc(NC(=O)CSc3nncn3C)n(-c3ccccc3)n2)cc1C	-1	5	1	0.9	11	-14
CN1CCn2c1nc(N1CCOCC1)nc2=O	7	-4	1	0.9	8	2
COc1ccc(-n2c(C)cc(C(=O)NC3CCCCC3)c2C)cc1	47	0	1	0.9	11	-11
CCOC(=O)COc1c(OC)cc(Cl)cc1C1Nc2ccccc2C(=O)N1c1ccccc1 (configuration not stated)	-6	95*	0	0	98*	-8
O/N=C1\CCCc2oc3c(c21)CCCC3	2	-9	1.1	1.1	-9	-8
O=C(C1CCC(=O)N1Cc1ccccc1Cl)N1CCN(c2ccc(F)cc2)CC1 (configuration not stated)	22	7	0.9	1	-1	-7
O=C(Cn1cnc2ccccc2c1=O)NCc1ccc2c(c1)OCO2	-3	6	0.9	0.9	8	-6
CCC(CC)C(=O)Nc1c(C)n(C)n(-c2ccccc2)c1=O	28	3	1	0.5	51*	-12
CC(=O)c1c(C)[nH]c(C(=O)CSc2nnc(-c3ccccc3)o2)c1C	34	57*	0.4	0.7	28	-13
CCOC(=O)C1CN(S(=O)(=O)c2ccc(OC)cc2)c2cc(CC(=O)OC)ccc2O1 (configuration not stated)	7	93*	0.1	0.7	30	-7
CCOC(=O)c1c(C)[nH]c(C(=O)Cn2nnc(-c3ccccc3)n2)c1C	.	59*	0.4	0.5	48	.
O=c1cc(O)nc(SCc2ccccc2)n1-c1ccc(F)cc1	26	10	0.9	1	1	-11
CN(C)c1ccc(/C(=N\O)c2ccccc2)cc1	5	73*	0.3	1	-3	-3
CCOC(=O)N=S(=O)(Oc1ccc([N+](=O)[O-])cc1)c1ccccc1 (configuration not stated)	15	78*	0.2	0.7	29	-6
CC(Sc1nnc(-c2cccs2)n1-c1ccccc1)C(=O)NCc1ccco1 (configuration not stated)	13	71*	0.3	0.2	82*	-13
CCN(CC)c1ccc(C(=O)OCC(=O)NC2CCCCC2C)cc1 (configuration not stated)	-16	49	0.5	1.3	-26	-8
COc1ccccc1NC(=O)C(=O)N1N=C(C(C)C)CC1(O)C(F)(F)F (configuration not stated)	-11	12	0.9	1.1	-6	-14
SMILES	PLK1 PBD inh	CYP2C19 inhib	CYP2C19 activ	CYP2C9 act	CYP2C9 inh	PLK1 inh
Cc1nn(C(=O)C(C)N2C(=O)c3ccccc3C2=O)c(C)c1Br (configuration not stated)	-12	17	0.8	1.1	-9	5
CN1CCN(C2=C(Cl)C(=O)N(c3cccc(Cl)c3)C2=O)CC1	-2	15	0.8	0.9	11	-3
O=C(Nc1nc(-c2ccccc2)cs1)c1cccnc1	-18	67*	0.3	0.6	37	0
CCCC(=O)N1CCN(c2ccc(NC(=S)NC(=O)CC)cc2)CC1	6	51*	0.5	0.6	36	-6
Nn1c(CSc2nc3ccccc3o2)nnc1CSc1nc2ccccc2o1	5	72*	0.3	0.3	66*	-5
COCCNC(=O)c1ccccc1NS(=O)(=O)c1ccc(Br)s1	-18	72*	0.3	0.1	91*	-3
COc1ccc(CCNC2CC(=O)N(CCc3ccccc3)C2=O)cc1 (configuration not stated)	7	70*	0.3	0.7	34	-10
Cc1cc(C(=O)CSc2nn3c(=O)c(C(C)(C)C)nnc3s2)c(C)n1-c1ccc(F)cc1	-2	31	0.7	0.4	58*	-9
COc1ccc(CNC(=O)C2CCCN2S(=O)(=O)c2ccc(C)cc2)cc1 (configuration not stated)	-11	80*	0.2	0.9	14	4
CC1Cc2ccccc2N1Cc1nc2cc(Cl)ccc2c(=O)[nH]1 (configuration not stated)	-7	57*	0.4	0.2	80*	21
C=CCOn1c(=O)c(=O)n(OCc2ccccc2)c2ccccc21	-5	97*	0	1	-4	-19
CC(C)Cn1c(SC(C)C(=O)Nc2ccc3c(c2)OCCO3)nc2ccccc2c1=O (configuration not stated)	-3	83*	0.2	0.1	93*	7
Cc1ccc(-c2nnn(CC(=O)Nc3ccccc3N3CCOCC3)n2)cc1	-8	26	0.7	0.2	79*	-17
CCOC(=O)CC1C(=O)NCCN1S(=O)(=O)c1ccccc1Cl (configuration not stated)	-28	16	0.8	1	-3	-9
O=C(CCCn1c(SCC(=O)NC2CCCCC2)nc2ccccc2c1=O)NCC1CCCO1 (configuration not stated)	-18	36	0.6	0.4	65*	-5
Cn1c(=O)c2c(nc3sccn32)n(C)c1=O	-19	.	.	.	.	4
COCCCN1C(=O)c2ccc(C(=O)Nc3ccc(OC)cc3)cc2C1=O	-12	10	0.9	0.9	13	-4
O=C(NCCCO)Nc1ccc2nc(-c3ccco3)c(-c3ccco3)nc2c1	-20	5	1	0.8	16	52*
